Results: PubChem BioAssay
Several values for one entry are separate records, joined by “and”; a condition that tells them apart may be missing. Equal values may be shown once. Records with an inconclusive call do not appear. Activity calls are given as the source filed them.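 The calls were made as follows, unless noted: active = GFP response above 150% of the DMSO level; inconclusive = fewer than 70 events counted for a yeast strain; inactive = the rest.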

What was measured:
[1] = rapamycin-like changes in RPL19A-GFP expression – cell-based, S. cerevisiae, multiplex flow cytometry, primary screen (AID 1862; in the data active = percent of DMSO control GFP below about 86%;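 also: lower values mimic rapamycin by blocking the RPL19A rise seen in DMSO cells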); conditions: S. cerevisiae RPL19A-GFP strain, flow cytometry fluorescence, 3 h; at 10 µM; stronger effect = lower value
[2] = TOR pathway GLN3 branch reporter MEP2-GFP changes – S. cerevisiae, multiplex flow cytometry, primary screen (AID 1867;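 active = GFP response, as percent of the DMSO control, above the screen-wide mean plus 3 SD, about 139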;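 also: median GFP channel fluorescence of barcode-gated MEP2-GFP cells measured by flow cytometry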); conditions: S. cerevisiae MEP2-GFP strain, 3 h, at 10 µM, stronger effect = higher value, 100% means same as DMSO wells
[3] = TOR pathway RTG branch CIT2 reporter changes – S. cerevisiae, GFP fusion, multiplex flow cytometry, primary screen (AID 1870;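 active = percent response above a set limit, the screen-wide mean plus 3 SD, cut at about 130% in these data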;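 also: barcoded CIT2-GFP strain pooled with four other GFP strains with rapamycin as positive control; median GFP fluorescence per well over plate mean of DMSO wells so 100% = DMSO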); conditions: S. cerevisiae CIT2-GFP expression, 3 h, at 10 µM, stronger effect = higher value
[4] = TOR pathway LAP4-GFP level changes – S. cerevisiae, multiplex flow cytometry, primary screen (AID 1873;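 active = GFP signal, as percent of the solvent control, above the screen mean plus 3 SD, about 149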); conditions: S. cerevisiae LAP4-GFP expression, 3 h, at 10 µM, stronger effect = higher value
[5] = yeast AGP1-GFP level changes, GLN3 branch – cell-based, multiplex flow cytometry, S. cerevisiae, primary screen (AID 1887;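 active = GFP signal above the screen-wide mean plus 3 SD, that is over about 124.5% of the solvent control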;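 also: AGP1-GFP fusion strain of S. cerevisiae within a five-strain barcoded multiplex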); conditions: 3 h, at 10 µM, stronger effect = higher value
[6] = hit retest on RPL19A-GFP reporter strain – cell-based, S. cerevisiae, flow cytometry, cherry picks, mother/daughter gates, confirmation (AID 2270;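 active = GFP response below 50% of the DMSO control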); conditions: 3 h, at 10 µM, stronger effect = lower value, 100 = same GFP as DMSO wells
[7] = yeast TOR pathway reporter LAP4-GFP change – cell-based, cherry picks, flow cytometry, mother/daughter gates, confirmation (AID 2271;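 active = GFP response above 150% of the DMSO control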;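 also: ratio of sample to DMSO plate mean so 100% equals DMSO level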); conditions: S. cerevisiae LAP4-GFP strain, 3 h, at 10 µM, stronger effect = higher value, 100 means same as DMSO control
[8] = TOR pathway reporter MEP2-GFP, retest of hits – S. cerevisiae, flow cytometry GFP, cherry picks, confirmation (AID 2272;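 active = GFP response above 150% of the DMSO control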;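 also: ratio of well signal to plate DMSO mean so 100% equals DMSO level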); conditions: S. cerevisiae MEP2-GFP strain, 3 h, at 10 µM, stronger effect = higher value
[9] = TOR pathway CIT2 reporter hit retest – S. cerevisiae, GFP fusion, cherry picks, mother/daughter gates, confirmation (AID 2274); conditions: S. cerevisiae CIT2-GFP strain, flow cytometry, 3 h, at 10 µM, stronger effect = higher value
[10] = reduced mouse 2C T cell binding to pMHC/ICAM-1 vesicles – MLPCN validation set, flow cytometry, LFA-1/ICAM-1 modulator project, pilot screen (AID 2523;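 active = response below a set limit, under 55% cells CD8-positive and vesicle-bound, and CD8 cells' 90th-percentile brightness under 279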;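 as to vesicle binding response: mean PE anti-B7-1 fluorescence of CD8+ cells relative to row control; 100% = QL9-loaded vesicles with DMSO vehicle in the same plate row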); conditions: 2C mouse CD8+ T cells, at 7 µM, stronger effect = lower value; double positive events: measured here: CD8+/vesicle+ event percentage
[11] = target: Integrin beta-1 (Homo sapiens) + Integrin alpha-4 (Homo sapiens) (UniProt P13612+P05556); assay: alpha4beta1 integrin LIBS antibody binding reduction – U937 cells, HUTS-21 mAb, flow cytometry, validation set, VLA-4 allosteric modulator project, pilot screen (AID 2674;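 active = inhibition above 50%, about 3 SD of the validation set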;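 also: antibody binding induced by the VLA-4 ligand LDV present at three times its Kd; 0% = LDV ligand with antibody and no compound and 100% = antibody without LDV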); conditions: HUTS-21 LIBS mAb binding, at 6.7 µM, stronger effect = higher value, binding induced by LDV ligand
[12] = calorie-restriction mimetic ROS inhibitors, yeast – validation compound set, pilot screen (AID 2706;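 active = superoxide response below 65% of plate, a cut near 3 SD across the whole screen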;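 also: yeast exposed to compound for one week at 30 degrees C before staining; 100% = mean of all compound wells on the same plate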); conditions: S. cerevisiae aging, superoxide DHE fluorescence; at 10 µM; stronger effect = lower value
[13] = target: Beta-adrenergic receptor kinase 1 (Homo sapiens) (UniProt P25098); assay: GRK2 binders displacing RNA aptamer, biochemical, validation, human GRK2, bead flow cytometry (AID 488806;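 active = aptamer binding inhibition above 30%, about 3 SD of noise from non-fluorescent compounds; inactive = inhibition at or below 30%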); conditions: bead-bound GRK2, FAM-aptamer displacement, at 10 µM, stronger effect = higher value
[14] = target: Beta-2 adrenergic receptor (Homo sapiens) (UniProt P07550); assay: agonist-induced loss of surface beta2AR – cell-based, FAP fluorogen, flow cytometry, validation set, pilot screen (AID 504459;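 active = percent response above 42, roughly 3 SD of non-fluorescent test compounds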;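 also: agonist-driven loss of surface beta2AR via internalization measured by FAP dye flow cytometry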); conditions: Am2.2-beta2AR cells, at 10 µM, stronger effect = higher value
[15] = target: AP-2 complex subunit beta (Homo sapiens) (UniProt P63010); assay: beta-arrestin/AP2 interaction blockers – biochemical, validation set, GST-AP2 beads, flow cytometry, pilot screen (AID 504541;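 active = inhibition above 54%, about 3 SD of non-fluorescent compounds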;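 also: AP2 carries R879A mutation and is captured from E. coli lysate; bead-bound FITC arrestin peptide fluorescence measuring arrestin peptide binding to AP2; 0% = DMSO wells and 100% = excess unlabeled arrestin peptide control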); conditions: FITC arrestin peptide, at 10 µM, stronger effect = higher value, AP2 beta2 appendage fragment, R879A mutant
[16] = cytosolic pH regulators acting via V-ATPase – S. cerevisiae, pHLuorin, HTS validation (AID 504600; in the data active = response above about 15%;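 also: plate controls were DMSO for no effect and reference compound for full effect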); conditions: V-ATPase proton transport, at 10 µM, stronger effect = higher value
[17] = test system: anti-desmoglein-3 scFv antibody binding to human DSG3; assay: blockers of pathogenic pemphigus antibody–desmoglein-3 binding – biochemical, validation compound set, bead-based, flow cytometry, pilot screen (AID 588368;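 active = binding below the plate cutoff, the plate median minus 3 SD, with a reading above zero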;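 also: signal is the median channel fluorescence of bead-bound GFP antibody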); conditions: Protein G beads, DSG3-Fc, scFv-GFP binding, at 10 µM, stronger effect = lower value
[18] = Nile Red efflux blockade in pump-expressing yeast – validation compound set, multiplex, phenotypic, pilot screen (AID 588506;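 active = efflux inhibition above 0.42, the validation set average plus 4 SD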;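 also: Nile Red retained in cells so higher fluorescence means more efflux inhibition; 0 = negative control wells and 1 = enniatin B 25 µM full block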); conditions: S. cerevisiae pump-expressing triplex, Nile Red efflux flow cytometry; at 10 µM; stronger effect = higher value; the pumps come from Candida albicans
[19] = target: ATP-binding cassette sub-family B member 6 (Homo sapiens) (UniProt Q9NP58); assay: blockers of ABCB6-driven porphyrin uptake – K562-ABCB6 cells, flow cytometry, validation set, pilot screen (AID 588550;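 active = inhibition above the screen-wide mean plus 3 SD, about 51%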;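 also: 0% = DMSO wells and 100% = benzethonium chloride 70 µM positive control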); conditions: K562-ABCB6 porphyrin accumulation, 1 h, at 10 µM, stronger effect = higher value
[20] = AML differentiation inducers, ER-HoxA9 marrow cells – cell-based, GFP/MAC1 double positive, flow cytometry, validation set, primary screen (AID 588685;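 active = differentiation response of at least 50%, scaled between solvent and reference control, from cells with both markers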;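 also: compound exposure lasts four days before antibody staining and flow analysis; 0% = DMSO wells and 100% = 5 µM fulvestrant positive control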); conditions: stronger effect = higher value, normalized: vehicle 0, fulvestrant 100
[21] = measured here: daughter cell gate
[22] = measured here: mother cell gate
[23] = measured here: daughter cell gate response
[24] = measured here: mother cell gate response

Sequence of Beta-adrenergic receptor kinase 1 (Homo sapiens) (P25098 whole entry, looked up): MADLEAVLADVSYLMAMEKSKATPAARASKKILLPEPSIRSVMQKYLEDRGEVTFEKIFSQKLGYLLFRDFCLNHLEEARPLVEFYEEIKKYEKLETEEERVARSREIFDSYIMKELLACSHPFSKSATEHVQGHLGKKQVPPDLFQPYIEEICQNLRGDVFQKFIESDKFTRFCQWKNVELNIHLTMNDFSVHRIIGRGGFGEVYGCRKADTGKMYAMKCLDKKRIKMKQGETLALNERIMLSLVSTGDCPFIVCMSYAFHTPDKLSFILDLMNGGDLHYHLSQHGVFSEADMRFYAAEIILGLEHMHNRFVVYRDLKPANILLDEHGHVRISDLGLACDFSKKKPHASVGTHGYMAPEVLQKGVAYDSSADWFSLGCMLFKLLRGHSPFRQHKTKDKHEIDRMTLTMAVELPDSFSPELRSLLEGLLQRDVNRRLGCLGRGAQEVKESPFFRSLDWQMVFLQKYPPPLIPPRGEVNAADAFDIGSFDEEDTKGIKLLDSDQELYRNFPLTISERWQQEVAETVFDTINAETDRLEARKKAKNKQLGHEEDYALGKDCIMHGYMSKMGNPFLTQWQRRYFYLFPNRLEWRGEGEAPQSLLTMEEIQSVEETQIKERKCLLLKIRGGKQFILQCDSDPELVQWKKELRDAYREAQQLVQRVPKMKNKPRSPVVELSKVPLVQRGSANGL
Sequence of Integrin beta-1 (Homo sapiens) + Integrin alpha-4 (Homo sapiens) (P05556 whole entry, looked up): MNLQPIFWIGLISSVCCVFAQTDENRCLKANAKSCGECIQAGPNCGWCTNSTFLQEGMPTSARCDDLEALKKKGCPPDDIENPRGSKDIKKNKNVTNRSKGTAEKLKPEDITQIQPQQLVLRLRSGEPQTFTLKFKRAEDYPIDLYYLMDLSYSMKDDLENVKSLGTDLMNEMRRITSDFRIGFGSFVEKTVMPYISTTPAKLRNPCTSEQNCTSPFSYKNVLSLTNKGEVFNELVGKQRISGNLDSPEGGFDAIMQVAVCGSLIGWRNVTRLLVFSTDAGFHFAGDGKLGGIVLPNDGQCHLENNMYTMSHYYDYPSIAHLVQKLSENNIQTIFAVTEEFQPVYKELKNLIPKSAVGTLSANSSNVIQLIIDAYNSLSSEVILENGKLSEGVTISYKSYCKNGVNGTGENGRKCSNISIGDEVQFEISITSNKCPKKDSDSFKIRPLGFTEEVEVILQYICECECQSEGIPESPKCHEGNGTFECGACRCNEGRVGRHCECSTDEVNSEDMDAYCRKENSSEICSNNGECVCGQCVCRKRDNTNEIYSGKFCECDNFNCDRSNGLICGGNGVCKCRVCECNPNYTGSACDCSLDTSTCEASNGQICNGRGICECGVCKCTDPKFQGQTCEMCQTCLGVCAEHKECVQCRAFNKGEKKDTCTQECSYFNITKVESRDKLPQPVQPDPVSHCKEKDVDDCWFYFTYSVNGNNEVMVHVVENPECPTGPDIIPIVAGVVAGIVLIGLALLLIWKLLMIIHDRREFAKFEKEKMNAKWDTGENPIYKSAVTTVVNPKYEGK
Sequence of Integrin beta-1 (Homo sapiens) + Integrin alpha-4 (Homo sapiens) (P13612 whole entry, looked up): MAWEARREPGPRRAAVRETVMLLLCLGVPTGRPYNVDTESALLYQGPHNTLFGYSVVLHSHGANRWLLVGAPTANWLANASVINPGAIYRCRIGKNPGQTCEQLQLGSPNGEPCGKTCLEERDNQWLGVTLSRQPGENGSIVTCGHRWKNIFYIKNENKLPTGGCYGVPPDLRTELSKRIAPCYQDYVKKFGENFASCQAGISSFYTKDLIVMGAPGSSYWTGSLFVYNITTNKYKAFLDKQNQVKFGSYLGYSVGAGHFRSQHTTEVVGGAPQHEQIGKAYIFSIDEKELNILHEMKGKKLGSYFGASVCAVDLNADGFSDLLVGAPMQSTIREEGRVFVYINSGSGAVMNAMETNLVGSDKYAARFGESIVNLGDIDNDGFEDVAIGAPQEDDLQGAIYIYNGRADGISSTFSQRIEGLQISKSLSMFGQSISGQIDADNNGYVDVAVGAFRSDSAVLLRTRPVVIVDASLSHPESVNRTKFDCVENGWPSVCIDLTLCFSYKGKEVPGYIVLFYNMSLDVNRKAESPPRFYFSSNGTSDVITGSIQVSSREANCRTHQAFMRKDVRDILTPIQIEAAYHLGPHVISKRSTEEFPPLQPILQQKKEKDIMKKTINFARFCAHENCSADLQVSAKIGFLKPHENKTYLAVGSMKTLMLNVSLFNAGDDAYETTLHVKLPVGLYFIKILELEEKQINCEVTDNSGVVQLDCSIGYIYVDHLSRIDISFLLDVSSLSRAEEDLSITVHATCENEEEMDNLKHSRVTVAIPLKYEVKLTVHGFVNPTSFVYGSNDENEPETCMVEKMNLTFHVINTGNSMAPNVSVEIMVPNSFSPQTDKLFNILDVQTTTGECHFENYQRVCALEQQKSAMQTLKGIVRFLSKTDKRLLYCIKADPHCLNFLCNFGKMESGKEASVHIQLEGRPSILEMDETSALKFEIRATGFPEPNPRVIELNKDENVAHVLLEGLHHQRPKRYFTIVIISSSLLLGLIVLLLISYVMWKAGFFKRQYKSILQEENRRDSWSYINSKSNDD
Sequence of ATP-binding cassette sub-family B member 6 (Homo sapiens) (Q9NP58 whole entry, looked up): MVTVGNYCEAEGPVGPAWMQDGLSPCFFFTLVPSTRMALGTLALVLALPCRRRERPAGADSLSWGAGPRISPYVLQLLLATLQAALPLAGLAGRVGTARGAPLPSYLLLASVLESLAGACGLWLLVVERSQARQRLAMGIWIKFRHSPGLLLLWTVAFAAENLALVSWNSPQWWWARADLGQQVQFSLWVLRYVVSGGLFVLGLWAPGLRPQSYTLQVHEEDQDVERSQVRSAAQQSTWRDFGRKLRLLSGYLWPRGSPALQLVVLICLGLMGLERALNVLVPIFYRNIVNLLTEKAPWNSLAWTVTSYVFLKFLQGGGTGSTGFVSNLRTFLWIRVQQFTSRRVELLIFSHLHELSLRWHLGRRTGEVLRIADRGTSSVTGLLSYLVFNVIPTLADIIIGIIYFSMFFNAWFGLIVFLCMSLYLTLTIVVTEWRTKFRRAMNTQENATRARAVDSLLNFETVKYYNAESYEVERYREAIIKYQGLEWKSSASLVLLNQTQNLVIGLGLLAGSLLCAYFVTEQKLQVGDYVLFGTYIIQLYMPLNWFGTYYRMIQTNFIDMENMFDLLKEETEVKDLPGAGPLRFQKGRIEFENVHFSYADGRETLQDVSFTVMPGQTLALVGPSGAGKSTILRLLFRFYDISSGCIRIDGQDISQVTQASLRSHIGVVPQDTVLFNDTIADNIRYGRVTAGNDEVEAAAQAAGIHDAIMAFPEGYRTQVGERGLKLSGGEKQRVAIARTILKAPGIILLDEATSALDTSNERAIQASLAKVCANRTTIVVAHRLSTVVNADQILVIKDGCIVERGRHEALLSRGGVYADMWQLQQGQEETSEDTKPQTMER
Sequence of AP-2 complex subunit beta (Homo sapiens) (P63010 whole entry, looked up, the tested form may be a part, one chain of several): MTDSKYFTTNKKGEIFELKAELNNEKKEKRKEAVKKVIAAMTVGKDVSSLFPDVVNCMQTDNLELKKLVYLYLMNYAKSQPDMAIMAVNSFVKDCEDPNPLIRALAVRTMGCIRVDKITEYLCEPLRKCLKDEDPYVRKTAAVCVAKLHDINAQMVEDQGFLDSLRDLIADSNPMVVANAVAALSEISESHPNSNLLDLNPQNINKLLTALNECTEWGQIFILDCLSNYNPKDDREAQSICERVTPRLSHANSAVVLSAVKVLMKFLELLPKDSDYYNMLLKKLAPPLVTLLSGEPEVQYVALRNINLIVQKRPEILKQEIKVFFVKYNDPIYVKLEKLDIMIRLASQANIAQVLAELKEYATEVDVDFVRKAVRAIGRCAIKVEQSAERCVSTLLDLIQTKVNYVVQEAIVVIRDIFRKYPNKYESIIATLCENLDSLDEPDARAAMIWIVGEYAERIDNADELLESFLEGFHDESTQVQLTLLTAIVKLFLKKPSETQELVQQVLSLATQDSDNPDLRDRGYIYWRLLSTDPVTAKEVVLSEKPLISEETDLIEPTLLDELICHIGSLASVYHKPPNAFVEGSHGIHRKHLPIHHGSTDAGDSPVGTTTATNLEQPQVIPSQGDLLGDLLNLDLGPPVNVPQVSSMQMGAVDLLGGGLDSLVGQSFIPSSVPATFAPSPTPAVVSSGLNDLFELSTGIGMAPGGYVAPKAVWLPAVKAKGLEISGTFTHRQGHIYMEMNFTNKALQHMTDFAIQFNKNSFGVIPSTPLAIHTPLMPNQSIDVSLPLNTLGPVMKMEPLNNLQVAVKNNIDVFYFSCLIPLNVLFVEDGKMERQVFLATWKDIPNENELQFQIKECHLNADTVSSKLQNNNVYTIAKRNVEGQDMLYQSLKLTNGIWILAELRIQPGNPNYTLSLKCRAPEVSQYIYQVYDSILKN
Sequence of Beta-2 adrenergic receptor (Homo sapiens) (P07550 whole entry, looked up): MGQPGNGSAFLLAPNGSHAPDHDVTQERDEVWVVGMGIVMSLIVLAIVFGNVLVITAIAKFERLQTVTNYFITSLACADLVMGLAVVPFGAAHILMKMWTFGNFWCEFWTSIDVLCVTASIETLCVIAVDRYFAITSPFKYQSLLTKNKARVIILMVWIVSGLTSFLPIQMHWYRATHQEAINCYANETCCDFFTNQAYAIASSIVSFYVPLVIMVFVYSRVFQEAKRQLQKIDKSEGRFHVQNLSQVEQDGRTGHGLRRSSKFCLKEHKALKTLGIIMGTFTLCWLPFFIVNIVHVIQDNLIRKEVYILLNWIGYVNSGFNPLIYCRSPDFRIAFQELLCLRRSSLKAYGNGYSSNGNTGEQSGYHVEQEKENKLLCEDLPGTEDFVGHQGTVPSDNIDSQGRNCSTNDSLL

C1COC(NC(C2CC2)C2CC2)=N1
97.3%: GFP response, % of DMSO [9, 22]
active: GFP response vs DMSO [2] 148%
97.6%: GFP response vs DMSO [6, 22]
95.1%: GFP response relative to DMSO [7, 24]
97.1%: GFP response vs DMSO [6, 21]
inactive: percent of DMSO control GFP [1] 89.3% | percent response of DMSO control [3] 110% | GFP response vs DMSO [4] 85.3% | GFP response, % of DMSO [5] 94.5% | GFP response vs DMSO [6] 96% | GFP response relative to DMSO [7] 95.4% | GFP response vs DMSO [8] 96.2% | GFP response, % of DMSO [9] 98.3% | vesicle binding response [10] 227% | inhibition [11] 17.1% | superoxide response (% of plate) [12] 96.6% | aptamer binding inhibition [13] 3% | response [14] 3.85% | inhibition [15] 11.9% | response [16] 9.25% | binding (% of control) [17] 98.3% | efflux inhibition (fraction of control) [18] 0.23 | inhibition [19] 6% | differentiation response [20] 0.82%
64.4%: double positive events [10]
101%: GFP response, % of DMSO [9, 21]
96%: GFP response relative to DMSO [7, 23]

C[C@]12CC[C@@H]3c4ccc(O)cc4C(=O)C[C@H]3[C@@H]1CC[C@@H]2O
active: GFP response vs DMSO [2] 148% | vesicle binding response [10] 60.7%
98.5%: GFP response vs DMSO [6, 22]
92.1%: GFP response relative to DMSO [7, 24]
95.6%: GFP response vs DMSO [6, 21] | GFP response relative to DMSO [7, 23]
113%: GFP response, % of DMSO [9, 22]
108%: GFP response, % of DMSO [9, 21]
39.3%: double positive events [10]
inactive: percent of DMSO control GFP [1] 98.3% | percent response of DMSO control [3] 116% | GFP response vs DMSO [4] 88% | GFP response, % of DMSO [5] 97.5% | GFP response vs DMSO [6] 97.4% | GFP response relative to DMSO [7] 90.2% | GFP response vs DMSO [8] 95.7% | GFP response, % of DMSO [9] 111% | inhibition [11] -0.33% | superoxide response (% of plate) [12] 104% | aptamer binding inhibition [13] 1% | response [14] -10.5% | inhibition [15] 44.1% | response [16] -4.63% | binding (% of control) [17] 91.9% | efflux inhibition (fraction of control) [18] 0.37 | inhibition [19] 0% | differentiation response [20] 0.82%

C#C[C@]1(O)CC[C@H]2[C@@H]3CCC4=CC(=O)CC[C@@H]4[C@H]3CC[C@@]21CC
inactive: percent of DMSO control GFP [1] 96.3% | GFP response vs DMSO [2] 96.6% | percent response of DMSO control [3] 97.7% | GFP response vs DMSO [4] 107% | GFP response, % of DMSO [5] 103% | GFP response vs DMSO [6] 101% | GFP response relative to DMSO [7] 101% | GFP response vs DMSO [8] 95.7% | GFP response, % of DMSO [9] 102% | vesicle binding response [10] 142% | inhibition [11] 15.1% | superoxide response (% of plate) [12] 92.6% | aptamer binding inhibition [13] 8% | response [14] -17.9% | inhibition [15] -1.43% | response [16] 1.52% | binding (% of control) [17] 98% | efflux inhibition (fraction of control) [18] -0.04 | inhibition [19] 7% | differentiation response [20] 2.89%
101%: GFP response vs DMSO [6, 22]
62.5%: double positive events [10]
103%: GFP response relative to DMSO [7, 24]
99.7%: GFP response, % of DMSO [9, 21]
98.7%: GFP response vs DMSO [6, 21]
102%: GFP response relative to DMSO [7, 23] | GFP response, % of DMSO [9, 22]

C[C@]12CCC(=O)C=C1CC[C@@H]1[C@@H]2[C@@H](O)C[C@@]2(C)[C@H]1CC[C@]2(O)C(=O)COC(=O)CCC(=O)O
91.1% and 100%: GFP response relative to DMSO [7, 24]
101% and 94.9%: GFP response vs DMSO [6, 22]
inactive: percent of DMSO control GFP [1] 104% | GFP response vs DMSO [2] 108% | percent response of DMSO control [3] 110% | GFP response vs DMSO [4] 119% | GFP response, % of DMSO [5] 108% | GFP response vs DMSO [6] 98% and 96.4% | GFP response relative to DMSO [7] 97.4% and 99.2% | GFP response vs DMSO [8] 100% | GFP response, % of DMSO [9] 96.5% and 98.3% | vesicle binding response [10] 165% | inhibition [11] -9.57% | superoxide response (% of plate) [12] 98.2% | aptamer binding inhibition [13] 0% | inhibition [15] -8.58% | response [16] 10.6% | binding (% of control) [17] 99.5% | efflux inhibition (fraction of control) [18] -0.16 | inhibition [19] 10% | differentiation response [20] -26%
94.8% and 99.1%: GFP response, % of DMSO [9, 21]
43.7%: double positive events [10]
92.3% and 97.3%: GFP response, % of DMSO [9, 22]
96.4% and 98.1%: GFP response vs DMSO [6, 21]
103% and 97.6%: GFP response relative to DMSO [7, 23]
